# From PubChem BioAssay (EPA / NIEHS)
# Records with an inconclusive call do not appear. Calls of active or inactive are those of the source. The calls were made as follows, unless noted: active = hit-call score of the fitted dose curve at least 0.9, where 1 is the maximum; inconclusive = response in the unintended direction; inactive = score below 0.9.
# Legend:
# [1] = CPHEA_Stoker_NIS_Cytotoxicity: Cytotoxicity Assessment for CPHEA's Radioactive Iodide Uptake (RAIU) Assay for Sodium/Iodide Symporter (NIS) Inhibition, Stoker and Laws Labs (AID 2283897);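 as to AC50: active means loss of ATP signal versus DMSO meaning cytotoxicity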
# Procedure, shortened: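 ATP luminescence (Cell Titer Glo) measured viability, with loss of signal normalized to DMSO controls. Cells: hNIS-HEK293T-EPA, seeded 40 hours prior. Dosing: 0.001–100uM, 2 hours, room temperature, uptake buffer pH 7.4.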
# [2] = system: Sodium/Iodide Symporter (NIS), SLC5A5 (gene 6528); test: CPHEA_Stoker_NIS_Inhibition_RAIU: CPHEA's Radioactive Iodide Uptake (RAIU) Assay for Sodium/Iodide Symporter (NIS) Inhibition, Stoker and Laws Labs (AID 2283841)
# Procedure, shortened: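 Iodide uptake through human NIS is measured in an engineered HEK293T line. Cells take up 125I (329pM final) for 2 hours at room temperature alongside chemicals at 0.001–100uM. Retained radioactivity is counted, and the signal is expressed against DMSO controls.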
# [3] = CEETOX_H295R_11DCORT_noMTC: CeeTox H295R High-throughput Steroidogenesis Assay for 11-Deoxycortisol (11DCORT), maximum tolerated concentration (MTC) filtered results only (AID 2283911; active = hit-call score of the fitted dose curve at least 0.9, where 1 is the maximum; inactive = score below 0.9); conditions: actives raise or lower the signal
# Procedure, shortened: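 H295R, OECD 456-based; 10 uM forskolin 48 h → compound (0.1% DMSO) 48 h → medium extracted, 11DCORT by LC-MS/MS. Gain/loss vs DMSO control, all concentrations kept regardless of MTT viability.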
# [4] = CEETOX_H295R_OHPREG_noMTC: CeeTox H295R High-throughput Steroidogenesis Assay for OH-Pregnenolone (OHPREG), maximum tolerated concentration (MTC) filtered results only (AID 2283912; active = hit-call score of the fitted dose curve at least 0.9, where 1 is the maximum; inactive = score below 0.9); conditions: actives raise or lower the signal
# Procedure, shortened: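 Medium 17alpha-hydroxypregnenolone quantified by reverse-phase HPLC-MS/MS after 48 h chemical exposure of forskolin-prestimulated (10 uM, 48 h) H295R, 0.1% DMSO final. Fitting bidirectional relative to DMSO; no maximum-tolerated-concentration filtering applied.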
smiles,measurement,setting,value
O=C(CCCN1CCC(O)(c2ccc(Cl)cc2)CC1)c1ccc(F)cc1,outcome,[1],inactive
O=C1OC2(c3ccccc31)c1cc(I)c(O)c(I)c1Oc1c2cc(I)c(O)c1I,AC50,[2],0.248 µM (active)
same,outcome,[1],inactive
CCCCCCCCCCCC,outcome,[2],inactive
same,outcome,[1],inactive
CCCCCCc1ccc(N)cc1,outcome,[2],inactive
same,outcome,[1],inactive
NC(=NCCCCCCN=C(N)/N=C(\N)Nc1ccc(Cl)cc1)/N=C(\N)Nc1ccc(Cl)cc1,outcome,[2],inactive
same,AC50,[1],87 µM (active)
CC(C)c1c(C(=O)Nc2ccccc2)c(-c2ccccc2)c(-c2ccc(F)cc2)n1CC[C@@H](O)C[C@@H](O)CC(=O)O,outcome,[2],inactive
same,outcome,[1],inactive
Cc1[nH]nc2c1N=C(c1ccccc1Cl)c1cc([N+](=O)[O-])ccc1N2,outcome,[2],inactive
same,outcome,[1],inactive
Cc1cc(C(C)(C)C)c(O)c(C(C)(C)C)c1,outcome,[2],inactive
same,outcome,[1],inactive
O=C(O)C(F)(F)OC(F)(F)C(F)(F)OC(F)(F)C(F)(F)OC(F)(F)C(F)(F)C(F)(F)C(F)(F)F,outcome,[2],inactive
O=C(CC(=O)C(F)(F)C(F)(F)C(F)(F)F)c1cccs1,AC50,[2],13.5 µM (active)
CCCCc1oc2ccccc2c1C(=O)c1cc(I)c(OCCN(CC)CC)c(I)c1,outcome,[1],inactive
C/C=C/C(=O)C1=C(C)CCCC1(C)C,outcome,[3],inactive
same,outcome,[4],inactive
O=C(O)CCC(F)(F)C(F)(F)C(F)(F)C(F)(F)C(F)(F)F,outcome,[2],inactive
O=C(O)C(=O)O,outcome,[2],inactive
same,outcome,[1],inactive
CN(CCO)S(=O)(=O)C(F)(F)C(F)(F)C(F)(F)C(F)(F)C(F)(F)C(F)(F)C(F)(F)C(F)(F)F,outcome,[2],inactive
OCC(F)(F)C(F)(F)C(F)(F)C(F)(F)C(F)(F)C(F)(F)C(F)(F)C(F)(F)C(F)(F)C(F)(F)C(F)(F)F,outcome,[2],inactive
